Vaccinia Venus = vaccinia inhibition (Venus reporter); Vaccinia virus Venus reporter expression, fluorescence; Potency, µM (doses to about 36.5 µM), without a hit: at the highest dose activity change, negative = inhibition, hits mostly inhibitors; 330,000 compounds, 0.46% hits; AID 720580; calls by dose curve; tested in A549 cells; note: potency is the fitted concentration of half-maximal effect; nearly all actives have a fitted effect of over 30% in size
MARV entry inh = blocks Marburg virus binding to or entry into cells. 300,000 compounds, 1.8% hits. Potency, µM (highest dose often 37.8 µM), for the others: at the top dose activity change, negative = inhibition, most hits filed as inhibitors. Marburg virus pseudotyped entry inhibition, cell reporter; calls by dose curve; tested in HEK293 cells; note: potency is the fitted concentration of half-maximal effect
Lassa entry inh = Lassa virus entry inhibition | Lassa virus pseudotype entry inhibition, cell reporter | Potency, µM (highest dose often 37.9 µM), for inactives: at the top dose activity change, negative = inhibition, hits mostly inhibitors | 300,000 compounds, 1.2% hits; calls by dose curve; tested in HEK293 cells; note: potency is the fitted concentration of half-maximal effect; nearly all actives have a fitted effect of over 50% in size
HCMV inh = inhibitors of human cytomegalovirus | HFF cells, HCMV-luciferase reporter, 72 h; stronger effect = lower value | activity change, negative = inhibition, % at 57.5 µM | 410,000 compounds, 4.5% hits; in the data active = activity change below about -60%; inconclusive = no clear call, values can overlap the other calls; inactive = above about -39%
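Cell-based, HFFs, 1000 cells/well, 16 h 37C; cpds in DMSO + HCMV-luc, MOI 1 PFU/cell; 72 h 37C; OneGlo luminescence after 5 min RT; norm. to buffer vs Salinomycin 10uM.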
Vaccinia mCherry = vaccinia inhibition (mCherry reporter). Vaccinia virus mCherry reporter infection, fluorescence. 310,000 compounds, 0.63% hits. Potency, µM (top dose mostly 36.5 µM), for inactives: top-dose activity change, negative = inhibition, hits mostly inhibitors. AID 720579; calls by dose curve; tested in A549 cells; note: potency is the fitted concentration of half-maximal effect; nearly all actives have a fitted effect of over 35% in size
HCV inh = blocks hepatitis C virus; 340,000 compounds, 3.4% hits; Potency, µM (series often up to 41.8 µM), for the others: top-dose activity change, negative = inhibition, most hits filed as inhibitors; Huh7.5.1 HCVcc-Cre infection, luciferase reporter, 44 h; AID 651820; active = well fitted inhibition curve with a large enough effect; inconclusive = small, poorly fitted or top-dose-only effect, or another doubt; inactive = no such curve, though single readings can be large or run the other way; note: potency is the fitted concentration of half-maximal effect
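Reporter virus HCVcc-Cre (~0.5 moi) infects cells exposed to compound; seeding density 1,000 cells/well with 4 h settling beforehand. Luminescence, 15 sec read, taken 44 h post-infection following a 15 min RT substrate incubation.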
* hit, by the source's call; [ ] = another dose, or the depositor's remark. Compounds with a hit are over-represented: about 7.8% of the library has one in this group of screens. % is set by controls: 0 for no effect and ±100 for the full control effect.

CCc1ccc(S(=O)(=O)/N=C2\C=C(Nc3ccc(C(=O)O)cc3)C(=O)c3ccccc32)cc1 was read as Vaccinia Venus -6%, MARV entry inh inconclusive, Lassa entry inh inconclusive, HCMV inh -98*, Vaccinia mCherry inconclusive and HCV inh inconclusive.
For Cc1c(CNC2CCC(C)CC2)c(C(=O)O)c(C)n1Cc1ccc(Cl)cc1 (stereo not given) the results were Vaccinia Venus 0%, MARV entry inh 9%[46.1 µM], Lassa entry inh -3%[46.1 µM], HCMV inh -13 and Vaccinia mCherry -8%.
For COc1ccccc1Cn1c(CNS(=O)(=O)c2ccccc2Cl)nc2cccnc21 the results were Vaccinia Venus -6%, Lassa entry inh 2%[46.1 µM], HCMV inh -14 and Vaccinia mCherry -9%.
CCCCOc1cccc(C(=O)Nc2sc3c(c2C(=O)OCC)CCCC3)c1 was read as Vaccinia Venus 4%, Lassa entry inh -6%[46.1 µM], HCMV inh 13 and Vaccinia mCherry -6%.
Screening Cc1cc(C)c2nc(N3CCC(C(=O)NCCCN4CCCCC4)CC3)sc2c1 returned MARV entry inh inconclusive, Lassa entry inh inconclusive, HCMV inh -103* and HCV inh inconclusive.
Screening Cc1cc(Cl)ccc1C(O)c1ncc(-c2ccc(F)cc2)[nH]1 (stereo not given) returned Vaccinia Venus -11% and Vaccinia mCherry -1%.
Screening COc1ccc(C(=O)NCC(c2ccc(N(C)C)cc2)N2CCOCC2)cc1 (stereo not given) returned Vaccinia Venus 6%, Lassa entry inh 3%[46.1 µM], HCMV inh -77* and Vaccinia mCherry 7%.
`COc1ccc(Nc2nc(N)c(C(=O)c3ccc(F)cc3)s2)cc1` gave Vaccinia Venus inconclusive, HCMV inh 18, Vaccinia mCherry inconclusive and HCV inh -27%.
For O=C(COc1ccccc1)N1CCN(c2ccc([N+](=O)[O-])c(N3CCCCC3)c2)CC1 the results were Vaccinia Venus -12%, MARV entry inh -13%, Lassa entry inh inconclusive, HCMV inh -7, Vaccinia mCherry -13% and HCV inh 7.1µM*.
`Cc1cc(C)c2c(n1)sc1c(=O)n(-c3ccccc3C(F)(F)F)nnc12` gave Vaccinia Venus -5%, MARV entry inh 1%[46.1 µM], Lassa entry inh 15%[46.1 µM], HCMV inh -4 and Vaccinia mCherry -8%.
`CN1Cc2cnnn2-c2ccccc2C1C#N` (stereo not given) gave Vaccinia Venus -23%, HCMV inh -64*, Vaccinia mCherry -24% and HCV inh 16%[8.37 µM].
Cc1ccc(Nc2c([N+](=O)[O-])ccc3nonc23)c(C)c1 was read as Vaccinia Venus -1%, MARV entry inh 4%[46.1 µM], Lassa entry inh 5%[46.1 µM], HCMV inh inconclusive, Vaccinia mCherry -14% and HCV inh 19%.
CCCCNS(=O)(=O)c1ccc(OCC(=O)N2CCN(Cc3ccc4c(c3)OCO4)CC2)cc1 was read as HCMV inh -83* and HCV inh 3.2µM*.
`COc1ccc(NC(=O)CN(C)C(=O)CSC(c2ccccc2)c2ccccc2)cc1` gave HCMV inh inconclusive and HCV inh 13µM*.
`Fc1ccc(-c2cc(-c3ccccc3)nc(-n3cccn3)n2)cc1` gave Vaccinia Venus -28%, MARV entry inh inconclusive, Lassa entry inh -12%[46.1 µM], HCMV inh -61*, Vaccinia mCherry -19% and HCV inh inconclusive.
For CC(C)C(NS(C)(=O)=O)c1nnc2n1CCN(Cc1cccc3ncccc13)CC2 (stereo not given) the results were Vaccinia Venus -3% and Vaccinia mCherry 0%.
Screening CCCCCCCCn1c(=O)c(C(=O)OC)c(N)c2ccccc21 returned Vaccinia Venus inconclusive, MARV entry inh inconclusive, Lassa entry inh inconclusive, HCMV inh -64*, Vaccinia mCherry inconclusive and HCV inh 13µM*.
Screening COC(=O)C1=C(C)N(Cc2ccccc2)C(=NCC(C)C)NC1c1ccc(Br)cc1 (stereo not given) returned MARV entry inh 5%[14.2 µM].
`CCc1ccc2nc(N3CCC(C(=O)O)CC3)sc2c1` gave Vaccinia Venus 5%, MARV entry inh inconclusive, HCMV inh -30 and Vaccinia mCherry -6%.
For Cc1ccc2c(ccc[n+]2CC(=O)c2ccccc2)c1 the results were Vaccinia Venus -8%, MARV entry inh -19%, Lassa entry inh 1%, HCMV inh 63, Vaccinia mCherry inconclusive and HCV inh 10%.
`O=C1CCCC/C=C\C[C@H](CC(=O)N(CCO)Cc2ccccc2)C(=O)N[C@@H](c2ccccc2)CO1` gave Vaccinia Venus -2%, HCMV inh -63*, Vaccinia mCherry inactive and HCV inh 13%.
For OCc1nc2ccccc2n1Cc1ccc(Cl)cc1 the results were Vaccinia Venus -10%, MARV entry inh -29%, Lassa entry inh -21%, HCMV inh -9, Vaccinia mCherry inactive and HCV inh -7%.
For O=C(CSc1nc2ccccc2n1-c1ccccc1)Nc1ncc(Cl)cc1Cl the results were Vaccinia Venus 20%, MARV entry inh 1.1µM*, Lassa entry inh 2.5µM*, HCMV inh inconclusive, Vaccinia mCherry 6.3µM* and HCV inh inconclusive.
`COC(=O)c1ccccc1NC1=C/C(=N\S(=O)(=O)c2ccc(C(=O)O)cc2)c2ccccc2C1=O` gave Vaccinia Venus inconclusive, MARV entry inh inconclusive, Lassa entry inh inconclusive, Vaccinia mCherry 25µM* and HCV inh 10µM*.
`Cc1ccc(S(=O)(=O)N2CCN(CCc3ccccc3)CC2)c(C)c1` gave Vaccinia Venus inconclusive, MARV entry inh inconclusive, Lassa entry inh -5%, HCMV inh -65*, Vaccinia mCherry inconclusive and HCV inh inconclusive.
`CCNC(=O)c1c(NC(=O)c2nc(S(=O)(=O)CC)ncc2Cl)sc2c1CCCC2` gave Vaccinia Venus 0%[7.34 µM], MARV entry inh 2%[46.1 µM], Lassa entry inh 7.9µM*, HCMV inh -101* and Vaccinia mCherry -1%[7.34 µM].
CCOC(=O)c1c(C)n(C)c2ccc(OCC(O)CN3CCN(C)CC3)cc12 (stereo not given) was read as Vaccinia Venus -10%, MARV entry inh -1%, HCMV inh 42, Vaccinia mCherry -4% and HCV inh -9%.
COc1ccc(Nc2nc(N)c(C(=O)c3ccc(OC)cc3)s2)cc1 was read as Vaccinia Venus -25%, MARV entry inh inconclusive, Lassa entry inh inconclusive, HCMV inh 1, Vaccinia mCherry 1.8µM* and HCV inh inconclusive.

High-throughput results from PubChem BioAssay.
